Source: PubChem BioAssay AID651871 (Sanford-Burnham Center for Chemical Genomics, 2012)
“And” between values parts separate entries of the source, which are not always exact repeats. Identical values can stand only once.

System: HL-1
Assay: cardiomyocyte survival under oxidative or metabolic stress – cell-based, panel, H9c2 and HL-1, ATP luminescence, set 2, SAR follow-up (AID 651871);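 note: cells exposed to stressor for 2 h before ATP readout; reference of the scale not given here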
Conditions: H9c2/HL-1 cardiomyocytes, H2O2 oxidative stress; with H2O2, run 1, at 79 µM (top of the series)

| SMILES | activity (protection/inhibition) |
| --- | --- |
| CCOC(=O)c1cccc(NC(=O)CNC(=O)c2cc(-c3cc(OC)c(OC)c(OC)c3)nc3ccccc23)c1 | 56.7% |
| COc1cc(-c2cc(C(=O)Nc3cccc(C(=O)NCc4ccccc4)c3)c3ccccc3n2)cc(OC)c1OC | 34.6% |
| COc1ccc2c(c1OC)C(=O)N1c3ccccc3C(=O)N(Cc3cccc(Cl)c3Cl)C21 (centres undefined) | -0.863% and -7.11% and 4.56% |
| COc1ccc2nc(-c3cc(OC)c(OC)c(OC)c3)cc(C(=O)NCC(=O)Nc3ccc(C(C)=O)cc3)c2c1 | 41.2% and 24.9% |
